Values without a mark were called inactive. Unless noted, the call rests on the fitted dose curve. Results filed as inconclusive are left out.
On the % scale 0 is the no-effect control and ±100 the full control effect.

Chain of Muscarinic acetylcholine receptor M1 (Homo sapiens) (P11229 whole entry, looked up): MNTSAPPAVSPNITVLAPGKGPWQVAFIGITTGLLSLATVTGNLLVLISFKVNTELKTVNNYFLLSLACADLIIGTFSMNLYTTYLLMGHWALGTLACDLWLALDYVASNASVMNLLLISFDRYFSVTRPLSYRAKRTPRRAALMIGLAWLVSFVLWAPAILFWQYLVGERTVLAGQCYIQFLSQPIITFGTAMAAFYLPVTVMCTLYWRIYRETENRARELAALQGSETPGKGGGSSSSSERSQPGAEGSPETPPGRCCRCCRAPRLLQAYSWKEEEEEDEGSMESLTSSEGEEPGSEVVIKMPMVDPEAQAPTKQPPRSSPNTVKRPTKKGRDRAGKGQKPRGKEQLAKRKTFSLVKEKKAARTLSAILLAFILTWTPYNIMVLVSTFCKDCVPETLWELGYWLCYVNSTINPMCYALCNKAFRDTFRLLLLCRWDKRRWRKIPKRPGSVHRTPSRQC

One assay addresses Muscarinic acetylcholine receptor M1 (Homo sapiens) (UniProt P11229). The assay is described as follows: Cholinergic receptor muscarinic 1 (CHRM1) small molecule agonists, cell-based qHTS assay (AID 1963589). Further: nearly all actives have a fitted effect of over 35% in size. As to conditions: CHRM1-CHO cells, agonist mode, calcium flux fluorescence; series mostly up to 76.8 µM; activation: at the top concentration. The procedure, abridged:
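Fluorescent calcium dye reports M1 activation in stably transfected CHO cells. Compounds, 15 concentrations, added after 1 h dye loading at 37 C; kinetic reading at 1 sec intervals.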
A general note: qHTS replaces the single test concentration by a dilution series.
Take `CCCC1CCC(=O)O1` (stereo not given): the “activation” value was 0.088%.

As for `COc1ccc(/C=C/S(=O)(=O)NC(=O)c2ccc(C)cc2Cl)cc1`, the “activation” value was 1%.

For `N[C@@H](Cc1cc(I)c(O)c(I)c1)C(=O)O`, the “activation” value is 3.92% [at 35.3 µM].

For the compound `C=CC(=O)OCC(Br)CBr` (stereo not given), the “activation” value is -0.563%.

Consider `COc1ccc(C(=O)N2CCN(CC(=O)N3CCOCC3)CC2)cc1`, for which the “activation” value was -0.109% [at 35.3 µM].

In the case of `COCCC(=O)OC`, the “activation” value is 0.0236%.

`Cc1nc2ccc(Cl)cc2[nH]1`: the “activation” value was 1.26%.

Consider `CC(C)(C)C(=O)C(=O)O`, for which the “activation” value was -0.436%.

On to `COc1cccc(O)c1O`, for which the “activation” value is -0.158%.

With `N=C1C=CC(=C(c2ccc(N)cc2)c2ccc(N)cc2)C=C1`, the “activation” value is 2.06%.

As to `O=C1c2ccccc2C(=O)C1c1ccc2ccccc2n1`, the “activation” value was -0.945% [at 35.3 µM].

In the case of `CN1CCN(C2=Nc3cc(F)ccc3Cc3ccccc32)CC1`, the “activation” value was 0.643% [at 35.3 µM].

For `CC1=NN(c2ccc(C(=O)O)cc2)C(=O)C1`, the “activation” value is 0.459%.

As to `Oc1ccc(Oc2ccccc2)cc1`, the “activation” value is -0.431%.

`CC(C)(O)CCCC1=CCC(C=O)CC1` (stereo not given): the “activation” value is 0.168%.

As for `NS(=O)(=O)Cc1noc2ccccc12`, the “activation” value was -0.244% [at 35.3 µM].

On to `COc1ccc(C(=O)c2ccc(OC)cc2O)c(O)c1`, for which the “activation” value was -0.114%.

Regarding `CCOC(=O)O[C@H](C)OC(=O)c1ccc2c(c1)cc(C(=O)NC1CCN(C(C)C)CC1)n2Cc1cc(-c2ccc(Cl)s2)on1`, the “activation” value was 0.0882%.

Regarding `Cc1cccc(N(C)C(=S)Oc2ccc3c(c2)CCC3)c1`, the “activation” value is -0.275% [at 35.3 µM].

Consider `CCCC(=O)OCCC(C)C`, for which the “activation” value is -1.01%.

As for `COc1ccccc1NC(=O)c1cc2ccccc2cc1O`, the “activation” value was 1.59%.

As for `O=C(CCBr)N1CCN(C(=O)CCBr)CC1`, the “activation” value was -0.147% [at 35.3 µM].

`CN(C)CCC=C1c2ccccc2C=Cc2ccccc21`: the “activation” value is -0.0153% [at 35.3 µM].

As to `O=C(O)c1cccc(Oc2ccccc2)c1`, the “activation” value was -0.0807%.

For `COc1ccc([C@@H]2Sc3ccccc3NC(=O)[C@@H]2O)cc1`, the “activation” value was -0.34% [at 35.3 µM].

In the case of `Oc1ccc(C2CNCCc3c2cc(O)c(O)c3Cl)cc1` (stereo not given), the “activation” value was -0.286% [at 35.3 µM].

Turning to `CC(c1cc(C(C)(C)C)cc(C(C)(C)C)c1O)c1cc(C(C)(C)C)cc(C(C)(C)C)c1O`, the “activation” value was -0.466%.

On to `Nc1ccc(S(=O)(=O)NCc2ccccc2)cc1`, for which the “activation” value is 0.0479% [at 35.3 µM].

For the compound `O=Cc1ccccc1[N+](=O)[O-]`, the “activation” value was -0.0694%.

For `CCCCCCCCCCCCCCCCCC(=O)OCCCCCCCCCCCCCC(C)C`, the “activation” value is 0.35%.

Regarding `CCCCCCCCCCCCCCCCCl`, the activation was -0.468% [at 15.8 µM].

For `CCCOC(=O)c1ccc(O)cc1`, the “activation” value was -0.116%.

Tested on in a further assay: not listed separately
The assay can be described thus: cAMP Responsive Elements (CRE) small molecule agonists, cell-based qHTS assay (AID 1963590). As to conditions: CRE-bla HEK293T, beta-lactamase FRET ratio, 3 h; series mostly up to 92.4 µM; activation: at the top concentration. The procedure, abridged: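 Compound exposure lasted 3 h at 37 C/5% CO2 in CRE-bla HEK 293T cells grown in assay medium with 10% dialyzed FBS and 25 mM HEPES. Reporter signal came from LiveBLAzer B/G FRET substrate, 2 h, room temperature.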
Take `CCCC1CCC(=O)O1` (stereo not given): the “activation” value is 1.22%.

In the case of `CCN(CC)c1ccc2c(-c3ccc(S(=O)(=O)O)cc3S(=O)(=O)[O-])c3ccc(=[N+](CC)CC)cc-3oc2c1`, the “activation” value is -1.08%.

In the case of `COc1ccc(/C=C/S(=O)(=O)NC(=O)c2ccc(C)cc2Cl)cc1`, the “activation” value is -1.64%.

With `N[C@@H](Cc1cc(I)c(O)c(I)c1)C(=O)O`, the “activation” value is -0.0896% [at 42.5 µM].

As for `C=CC(=O)OCC(Br)CBr` (stereo not given), the “activation” value is -1.03%.

As for `O=C1CCC(C2CCCCC2)CC1`, the “activation” value is -2.68%.

Regarding `COCCC(=O)OC`, the “activation” value was -0.192%.

For `CC(C)(C)C(=O)C(=O)O`, the “activation” value was -0.033%.

Turning to `COc1cccc(O)c1O`, the “activation” value was 0.126%.

`CN1CCN(C2=Nc3cc(F)ccc3Cc3ccccc32)CC1`: the “activation” value was -0.174% [at 42.5 µM].

Consider `CC1=NN(c2ccc(C(=O)O)cc2)C(=O)C1`, for which the “activation” value was 0.19%.

Regarding `Oc1ccc(Oc2ccccc2)cc1`, the “activation” value was 0.652%.

In the case of `CC(C)(O)CCCC1=CCC(C=O)CC1` (stereo not given), the “activation” value was 0.21%.

With `NS(=O)(=O)Cc1noc2ccccc12`, the “activation” value was 0.126% [at 42.5 µM].

Consider `Cc1cccc(N(C)C(=S)Oc2ccc3c(c2)CCC3)c1`, for which the “activation” value was 3.74% [at 42.5 µM].

For `CCCC(=O)OCCC(C)C`, the “activation” value is -0.736%.

As for `O=C(CCBr)N1CCN(C(=O)CCBr)CC1`, the “activation” value is 0.669% [at 42.5 µM].

Consider `COc1ccc([C@@H]2Sc3ccccc3NC(=O)[C@@H]2O)cc1`, for which the “activation” value was -0.936% [at 42.5 µM].

Turning to `Oc1ccc(C2CNCCc3c2cc(O)c(O)c3Cl)cc1` (stereo not given), the “activation” value was 1.11% [at 42.5 µM].

For `CC(c1cc(C(C)(C)C)cc(C(C)(C)C)c1O)c1cc(C(C)(C)C)cc(C(C)(C)C)c1O`, the “activation” value was -1.65%.

For `Nc1ccc(S(=O)(=O)NCc2ccccc2)cc1`, the “activation” value was 0.214% [at 42.5 µM].

Take `Nc1[nH]c(=O)ncc1F`: the “activation” value was -1.14% [at 42.5 µM].

Take `CCCCCCCCCCCCCCCCCC(=O)OCCCCCCCCCCCCCC(C)C`: the “activation” value was 0.111%.

On to `CCCCCCCCCCCCCCCCCl`, for which the activation was -1.81% [at 19 µM].

Turning to `CCCOC(=O)c1ccc(O)cc1`, the “activation” value was -2.75%.

As for `CCCCS`, the “activation” value was -1.06%.

Tested on in the next assay: not listed separately
The assay can be described thus: cAMP Responsive Elements (CRE) small molecule antagonists, cell-based qHTS assay (AID 1963591; active means well fitted inhibition curve with a large enough effect in the signal ratio in the repeat runs, not every such curve was filed as active; the % refers to the signal ratio). As to conditions: CRE-bla HEK293T, beta-lactamase FRET ratio; series mostly up to 92.4 µM; activity change, negative = inhibition: at the top concentration. The procedure, abridged: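 Stimulation used NKH477 at a final 0.25 uM for 3 h in compound-treated CRE-bla HEK293T cells, seeded 18 h beforehand. Reporter activity was measured with LiveBLAzer B/G FRET substrate after 2 h at room temperature.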
Turning to `CCN(CC)c1ccc2c(-c3ccc(S(=O)(=O)O)cc3S(=O)(=O)[O-])c3ccc(=[N+](CC)CC)cc-3oc2c1`, the “activity change, negative = inhibition” value was -3.81%.

Consider `N[C@@H](Cc1cc(I)c(O)c(I)c1)C(=O)O`, for which the “activity change, negative = inhibition” value was 7.4% [at 42.4 µM].

On to `C=CC(=O)OCC(Br)CBr` (stereo not given), for which the “activity change, negative = inhibition” value was 2.9%.

As to `O=C1CCC(C2CCCCC2)CC1`, the “activity change, negative = inhibition” value was 11.9%.

For the compound `COc1ccc(C(=O)N2CCN(CC(=O)N3CCOCC3)CC2)cc1`, the “activity change, negative = inhibition” value was 0.593% [at 42.4 µM].

As to `COCCC(=O)OC`, the “activity change, negative = inhibition” value is -18.5%.

On to `CC(C)(C)C(=O)C(=O)O`, for which the “activity change, negative = inhibition” value was -6.72%.

With `O=C1c2ccccc2C(=O)C1c1ccc2ccccc2n1`, the “activity change, negative = inhibition” value was -1.06% [at 42.4 µM].

`CN1CCN(C2=Nc3cc(F)ccc3Cc3ccccc32)CC1`: the “activity change, negative = inhibition” value is 0.0951% [at 42.4 µM].

For `CC1=NN(c2ccc(C(=O)O)cc2)C(=O)C1`, the “activity change, negative = inhibition” value was -0.0896%.

As for `NS(=O)(=O)Cc1noc2ccccc12`, the “activity change, negative = inhibition” value was -9.61% [at 42.4 µM].

As to `COc1ccc(C(=O)c2ccc(OC)cc2O)c(O)c1`, the “activity change, negative = inhibition” value was -27.5%.

Turning to `Fc1ccc([C@@H]2CCNC[C@H]2COc2ccc3c(c2)OCO3)cc1`, the “activity change, negative = inhibition” value was -16% [at 42.4 µM].

Take `Cc1cccc(N(C)C(=S)Oc2ccc3c(c2)CCC3)c1`: the “activity change, negative = inhibition” value was 5.04% [at 42.4 µM].

Consider `O=C(CCBr)N1CCN(C(=O)CCBr)CC1`, for which the “activity change, negative = inhibition” value is 9.9% [at 42.4 µM].

For `CN(C)CCC=C1c2ccccc2C=Cc2ccccc21`, the “activity change, negative = inhibition” value was -0.128% [at 42.4 µM].

`Oc1ccc(C2CNCCc3c2cc(O)c(O)c3Cl)cc1` (stereo not given): the “activity change, negative = inhibition” value is -1.82% [at 42.4 µM].

With `CC(c1cc(C(C)(C)C)cc(C(C)(C)C)c1O)c1cc(C(C)(C)C)cc(C(C)(C)C)c1O`, the “activity change, negative = inhibition” value was -17.7%.

As to `Nc1ccc(S(=O)(=O)NCc2ccccc2)cc1`, the “activity change, negative = inhibition” value is -9.19% [at 42.4 µM].

Consider `Nc1[nH]c(=O)ncc1F`, for which the “activity change, negative = inhibition” value is -1.6% [at 42.4 µM].

As to `O=Cc1ccccc1[N+](=O)[O-]`, the “activity change, negative = inhibition” value was -11.4%.

Consider `CCC1CCC(CCC(=O)O)C1` (stereo not given), for which the “activity change, negative = inhibition” value was 0.515%.

On to `CCCCCCCCCCCCCCCCCC(=O)OCCCCCCCCCCCCCC(C)C`, for which the “activity change, negative = inhibition” value is -1.04%.

For the compound `CCCCCCCCCCCCCCCCCl`, the activity change, negative = inhibition was -10.5% [at 18.9 µM].

`CCCOC(=O)c1ccc(O)cc1`: the “activity change, negative = inhibition” value was -5.44%.

`CC1COc2c(N3CCN(C)CC3)c(F)cc3c(=O)c(C(=O)O)cn1c23` (stereo not given): the “activity change, negative = inhibition” value is 6.78% [at 42.4 µM].

`CCCCS`: the “activity change, negative = inhibition” value is 1.01%.

(Values after PubChem BioAssay (Tox21).)
